In PubChem BioAssay AID765 (NMMLSC, 2007):
Calls of active or inactive are those of the source. Cut-off read from the data, not from the text of the source: active = inhibition above about 31%; inactive = the rest.

What follows are compounds tested against N-formyl peptide receptor 2 (Homo sapiens) (UniProt P25090) (assay: FPRL1 fluorescent ligand binding inhibitors, cell-based, flow cytometry, single concentration (AID 765)). Conditions: FPRL1-expressing cells, active compounds read high; at 5.1 µM unless noted.
Sequence of N-formyl peptide receptor 2 (Homo sapiens) (P25090 whole entry, looked up): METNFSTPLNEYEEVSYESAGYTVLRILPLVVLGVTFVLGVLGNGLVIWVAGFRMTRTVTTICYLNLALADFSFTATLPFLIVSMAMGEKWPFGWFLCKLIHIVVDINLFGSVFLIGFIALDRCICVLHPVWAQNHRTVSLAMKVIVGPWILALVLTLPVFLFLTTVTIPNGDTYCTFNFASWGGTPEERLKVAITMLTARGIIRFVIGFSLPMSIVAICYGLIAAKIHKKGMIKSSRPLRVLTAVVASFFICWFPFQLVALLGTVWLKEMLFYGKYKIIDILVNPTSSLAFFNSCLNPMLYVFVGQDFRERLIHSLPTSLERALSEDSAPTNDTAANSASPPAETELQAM

Compound | inhibition
COc1ccc(-c2cn3cccnc3n2)cc1NC(=O)C(C)C | 25.1% [at 7.2 µM] (inactive)
COc1ccc(-c2cn3cccnc3n2)cc1NC(=O)c1ccccc1Br | 3.2% [at 5.3 µM] (inactive)
COc1ccc(-c2nc(N3CCN(C)CC3)[nH]c(=O)c2C#N)cc1 | -9.7% [at 6.8 µM] (inactive)
CCCC(=O)Nc1cccc(-c2cn3cccnc3n2)c1 | -2.8% [at 7.9 µM] (inactive)
Cc1ccc2nc(N3CCN(c4ccccc4Cl)CC3)nc(-c3ccccc3)c2c1 | 33.4% [at 5.4 µM] (active)
COc1ccc(-c2cn3cccnc3n2)cc1NC(=O)c1ccc(Cl)cc1 | 3% [at 5.9 µM] (inactive)
O=C(O)CC1(CC(=O)N2CCN(c3nc(-c4ccccc4Cl)c4cc(Br)ccc4n3)CC2)CCCC1 | -5.2% [at 3.9 µM] (inactive)
COc1ccc(-c2cn3cccnc3n2)cc1NC(=O)c1ccc(F)c(F)c1 | -13.5% [at 5.8 µM] (inactive)
COc1ccc(-c2cn3cccnc3n2)cc1NC(=O)c1ccc(Br)o1 | -10% [at 5.4 µM] (inactive)
COc1ccc(-c2cn3cccnc3n2)cc1NC(=O)c1cccc(C(F)(F)F)c1 | 3.7% [at 5.4 µM] (inactive)
COc1ccc(-c2cn3cccnc3n2)cc1NC(=O)C1CC1 | 71.5% [at 7.2 µM] (active)
O=C(c1ccccc1Cl)N1CCN(c2nc(-c3ccccc3)c3cc(Cl)ccc3n2)CC1 | 4.5% [at 4.8 µM] (inactive)
FC(F)(F)c1nc(N2CCN(Cc3ccccc3)CC2)nc2c1CCCCC2 | 11.8% [at 5.7 µM] (inactive)
CCC(=O)Nc1cc(-c2cn3cccnc3n2)ccc1OC | 41.3% [at 7.5 µM] (active)
COc1ccc(-c2cc(C#N)nc(N3CCN(c4ccccc4)CC3)n2)cc1 | 5.3% [at 6 µM] (inactive)
Fc1ccc(-c2cc(C(F)(F)F)nc(N3CCN(C(c4ccccc4)c4ccccc4)CC3)n2)cc1 | -9.4% [at 4.5 µM] (inactive)
CCCC(CCC)C(=O)Nc1cc(-c2cn3cccnc3n2)ccc1OC | 19.4% [at 6.1 µM] (inactive)
COc1ccccc1-c1cc(C(F)(F)F)nc(N2CCN(Cc3ccccc3)CC2)n1 | 14.1% [at 5.2 µM] (inactive)
O=C(O)CCCC(=O)N1CCN(c2nc(-c3ccccc3)c3ccccc3n2)CC1 | -1.7% [at 5.5 µM] (inactive)

Compound | inhibition
Cc1ccc(-c2cc(C(F)F)nc(N3CCN(c4ccccc4)CC3)n2)cc1 | 21.3% [at 5.8 µM] (inactive)
Clc1cccc(-c2nc(N3CCN(C4CCCCC4)CC3)nc3c2COc2ccccc2-3)c1 | -1.5% [at 4.8 µM] (inactive)
O=C(c1ccc(Cl)cc1)N1CCN(c2nc(-c3ccccc3)c3ccccc3n2)CC1 | 1.6% [at 5.2 µM] (inactive)
O=C(N1CCN(c2nc(-c3ccccc3)c3cc([N+](=O)[O-])ccc3n2)CC1)C(F)(F)F | -4.2% [at 5.2 µM] (inactive)
COc1ccc(-c2cc(C(F)(F)F)nc(N3CCN(C(c4ccccc4)c4ccccc4)CC3)n2)cc1OC | 25.4% [at 4.2 µM] (inactive)
Fc1ccc(-c2cc(C(F)(F)F)nc(N3CCN(c4ccccc4)CC3)n2)cc1 | 1.9% [at 5.5 µM] (inactive)
CCCCN1CCN(c2nc(-c3ccccc3)c3cc(C)ccc3n2)CC1 | 17.2% [at 5.6 µM] (inactive)
O=C(c1cccc(F)c1)N1CCN(c2nc(-c3cccs3)cc(C(F)(F)F)n2)CC1 | -12.6% (inactive)
FC(F)(F)c1cc(-c2ccco2)nc(N2CCN(C(c3ccccc3)c3ccccc3)CC2)n1 | -10.5% [at 4.8 µM] (inactive)
COc1ccc(CC(=O)Nc2cc(-c3cn4cccnc4n3)ccc2OC)cc1 | 64.2% [at 5.7 µM] (active)
COc1ccc(-c2cc(C(F)(F)F)nc(N3CCN(c4ccc(F)cc4)CC3)n2)cc1OC | 5.4% [at 4.8 µM] (inactive)
Cc1ccc(-c2cc(C(F)F)nc(N3CCN(Cc4ccccc4)CC3)n2)cc1 | -4.2% [at 5.6 µM] (inactive)
Clc1ccccc1N1CCN(c2nc(-c3ccccc3)c3cc(Br)ccc3n2)CC1 | 5.1% [at 4.6 µM] (inactive)
COc1ccc(-c2cc(-c3ccc(F)cc3)nc(N3CCN(C)CC3)n2)cc1 | -2.6% [at 5.9 µM] (inactive)
COc1ccccc1-c1cc(C(F)(F)F)nc(N2CCN(c3ccccc3OC)CC2)n1 | -2.8% [at 5 µM] (inactive)
CC(C)(C)OC(=O)N1CCN(c2nc(-c3ccccc3)c3cc(Br)ccc3n2)CC1 | -2.1% [at 4.7 µM] (inactive)
O=C(N1CCN(c2nc(-c3ccccc3)c3ccccc3n2)CC1)C(F)(F)F | 24.8% [at 5.8 µM] (inactive)
CCOC(=O)N1CCN(c2nc(-c3ccc(OC)c(OC)c3)cc(C(F)(F)F)n2)CC1 | 36.1% (active)
